Assay in all cases: growth inhibition (% activity, log2 RLU normalised to DMSO / staurosporine); higher = more growth inhibition
What all share (conditions): 33 µM

In one assay the test system is DIPGX29 (H3.3 K27M diffuse intrinsic pontine glioma line). The method in brief: (§1)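 The growth-inhibition value is the median over replicates. pHGG cell lines and H9-derived neural stem cells on Geltrex-coated 384-well plates received approved drugs by pin tool at a single final concentration of about 33 μM, in triplicate, for 7 days at 37 °C, 5% CO2. CellTiter-Glo luminescence was log2-transformed and normalised per plate to % activity between solvent and positive control wells.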

The next assay concerns DIPGX37 (H3.3 K27M diffuse intrinsic pontine glioma line). The method in brief: as §1
A further assay concerns DIPGX7 (H3.3 K27M diffuse intrinsic pontine glioma line). The method in brief:
as §1

Another assay has as its system DIPGX9 (diffuse intrinsic pontine glioma line). The procedure, abridged: as §1
Another assay relates to HGGX39 (paediatric high-grade glioma line). The procedure, abridged: as §1
A further assay concerns HGGX6 (H3.3 G34R paediatric high-grade glioma line). The method in brief:
as §1

The test system of another assay is HNSC. The procedure, abridged: as §1
For a further assay, the system named is SUDIPGIV (diffuse intrinsic pontine glioma line)
The method in brief:
as §1

The test system of another assay is SUDIPGVI (diffuse intrinsic pontine glioma line)
The procedure, abridged:
as §1

In the next assay the test system is SUDIPGXIII (diffuse intrinsic pontine glioma line)
The method in brief:
as §1

SMILES strings stand for the structures.

These results are taken from the supplement of paper PMC8253809.

As to `NCCNCCNCCNCCN`, the growth inhibition in the assay on DIPGX29 came out at 1.8%; with DIPGX37, 3.32%; in the assay with DIPGX7, 2.9%; in the assay with DIPGX9, 2.04%; in the assay with HGGX39, 2.02%; in the assay on HGGX6, 3.41%. Further, the growth inhibition turned out to be 4.1% in the assay with HNSC, 5.08% in the assay on SUDIPGIV, 4.87% in the assay with SUDIPGVI and 0.192% with SUDIPGXIII.

For the compound `CC1(C)O[C@@H]2C[C@H]3[C@@H]4C[C@H](F)C5=CC(=O)C=C[C@]5(C)[C@@]4(F)[C@@H](O)C[C@]3(C)[C@]2(C(=O)CO)O1`, the growth inhibition in the assay on DIPGX29 stood at 5.9%; in the assay on DIPGX37, 6.05%; with DIPGX7 it was 2.96%; in the assay on DIPGX9, 7.24%; in the assay on HGGX39, 5.97%; in the assay with HGGX6, 3.53%. Also, the growth inhibition is 1.69% in the assay with HNSC, 1.18% in the assay with SUDIPGIV, 3.97% in the assay with SUDIPGVI and -0.393% in the assay on SUDIPGXIII.

For `CCCCOc1ccc(C(=O)CCN2CCCCC2)cc1`, the growth inhibition is 3.95% in the assay with DIPGX29; 1.81% in the assay with DIPGX37; 13% in the assay on DIPGX7; 3.6% in the assay with DIPGX9; 8.09% with HGGX39; 7.94% in the assay with HGGX6. Further, the growth inhibition was 6.88% in the assay with HNSC, 0.947% in the assay on SUDIPGIV, 1.6% in the assay on SUDIPGVI and 1.44% with SUDIPGXIII.

Take `COc1cc(C(C)=O)ccc1OCCCN1CCC(c2noc3cc(F)ccc23)CC1`: the growth inhibition with DIPGX29 is 1.79%; with DIPGX37, 0.322%; with DIPGX7, 12.7%; with DIPGX9, 0.361%; with HGGX39, 4.35%; with HGGX6, 0.871%. Moreover, the growth inhibition is 0.367% in the assay with HNSC, 2.3% in the assay with SUDIPGIV, -12.2% in the assay on SUDIPGVI and 4.02% with SUDIPGXIII.

As to `Cc1cnc(C(=O)NCCc2ccc(S(=O)(=O)NC(=O)NC3CCCCC3)cc2)cn1`, the growth inhibition in the assay on DIPGX29 came out at 0.556%; with DIPGX37, 2.29%; in the assay on DIPGX7, 1.52%; in the assay on DIPGX9, 0.701%; with HGGX39 it was 1.35%; with HGGX6, 1.61%. For the same compound, the growth inhibition was determined as 0.478% in the assay with HNSC, 0.461% with SUDIPGIV, 1.46% with SUDIPGVI and 0.0328% in the assay with SUDIPGXIII.

On to `Cc1ncc([N+](=O)[O-])n1CC(O)CCl` (stereo not given), for which the growth inhibition in the assay with DIPGX29 was 1.6%; with DIPGX37 it was -0.696%; in the assay with DIPGX7, 3.64%; with DIPGX9 it was 1.89%; in the assay with HGGX39, 2.83%; in the assay on HGGX6 it was 1.22%. The growth inhibition came out at 6.21% in the assay on HNSC, 1.59% in the assay on SUDIPGIV, 4.35% with SUDIPGVI and 0.346% with SUDIPGXIII.

On to `CCN1CCN(C(=O)N[C@@H](C(=O)N[C@@H]2C(=O)N3[C@@H]2SC(C)(C)[C@@H]3C(=O)O)c2ccccc2)C(=O)C1=O`, for which the growth inhibition in the assay with DIPGX29 is -0.286%; with DIPGX37, 0.221%; in the assay on DIPGX7, -0.734%; in the assay on DIPGX9, -1.09%; with HGGX39 it was -0.282%; in the assay on HGGX6 it was 0.186%. In addition, the growth inhibition in the assay on HNSC is -1.83%; in the assay on SUDIPGIV, -0.166%; with SUDIPGVI it was 0.068%; in the assay on SUDIPGXIII, -11.8%.

For `C#Cc1cccc(Nc2ncnc3cc(OCCOC)c(OCCO)cc23)c1`, the growth inhibition was found to be 6.22% in the assay on DIPGX29; 3.87% with DIPGX37; 4.89% in the assay with DIPGX7; 4.84% in the assay on DIPGX9; 9.77% in the assay on HGGX39; 9.46% in the assay on HGGX6. Further, the growth inhibition is 31.8% with HNSC, -3.74% with SUDIPGIV, 2.81% in the assay with SUDIPGVI and 0.549% in the assay with SUDIPGXIII.

Regarding `CC(=O)[C@H]1CC[C@H]2[C@@H]3C=CC4=CC(=O)CC[C@@]4(C)[C@@H]3CC[C@]12C`, the growth inhibition in the assay on DIPGX29 is -0.886%; with DIPGX37, 4.22%; in the assay on DIPGX7, -0.136%; in the assay on DIPGX9 it was 0.45%; in the assay on HGGX39 it was 1.86%; in the assay on HGGX6, -2.88%. Moreover, the growth inhibition with HNSC is 6.39%; in the assay on SUDIPGIV it was 2.11%; in the assay on SUDIPGVI it was 0.865%; in the assay on SUDIPGXIII, -1.05%.

With `O=c1[nH]c(=O)n([C@H]2C[C@H](O)[C@@H](CO)O2)cc1C(F)(F)F`, the growth inhibition with DIPGX29 is -1.08%; in the assay on DIPGX37, 0.535%; in the assay with DIPGX7, -1.11%; with DIPGX9 it was 5.19%; with HGGX39, 8.23%; in the assay on HGGX6 it was -0.706%. The growth inhibition was 57.7% in the assay on HNSC, 13.1% in the assay with SUDIPGIV, -3.24% in the assay with SUDIPGVI and 2.3% with SUDIPGXIII.
